Only a selection was taken, and hits are over-represented in it overall.
nsP2pro inh: inhibitors of chikungunya virus nsP2 protease; FRET peptide cleavage, nsP2pro, fluorescence 1 h; Potency, µM (top dose mostly 24.9 µM), without a hit: at the highest dose activity change, negative = inhibition, most hits filed as inhibitors; 1.1% of 31,000 active; AID 1964107; further: nearly all actives have a fitted effect of over 60% in size
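Enzyme 150 nM, substrate 2.5 uM (both final); Tris-HCl 10 mM pH 8.0 + 0.01% Tween 20; cpd up to 25 uM, 7 pts; 15 min preinc., 1 h RT; fluorescence ex 525/em 598.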
nsP2 cell sec: inhibits CHIKV nsP2 protease in cells | shares compounds with nsP2pro inh | cell-based CHIKV nsP2 protease reporter assay | Potency, µM (top dose mostly 51.1 µM), without a hit: top-dose activity change, negative = inhibition, usual class: inhibitors | 10% of 450 active; further: nearly all actives have a fitted effect of over 70% in size
CHIKV NSP2 FL: full-length CHIKV NSP2 protease inhibition, selectivity | shares compounds with nsP2pro inh | Full-length CHIKV NSP2 protease enzymatic counterscreen | Potency, µM (top dose mostly 50.7 µM), for inactives: top-dose activity change, negative = inhibition, usual class: inhibitors | 39% of 410 active | AID 1964101; further: nearly all actives have a fitted effect of over 65% in size
Furin counter: human furin inhibition, counterscreen for nsP2pro inhibitors | shares compounds with nsP2pro inh | Recombinant human furin enzymatic counterscreen, fluorogenic substrate | Potency, µM (titrated, usually from 50.6 µM), for inactives: at the top dose activity change, negative = inhibition, most hits filed as inhibitors | 6% of 410 active | AID 1964102
NS23 peptide cs: blocks CHIKV nsP2 protease cleavage of endogenous NS2/3 peptide; shares compounds with nsP2pro inh; Purified CHIKV nsP2 protease, endogenous NS2/3 peptide cleavage; Potency, µM (series often up to 51 µM), for the others: at the top dose activity change, negative = inhibition, hits mostly inhibitors; 34% of 410 active; AID 1964103; further: nearly all actives have a fitted effect of over 55% in size
Papain cs: papain protease inhibition, counterscreen for nsP2pro inhibitors; AID 1964104; purified papain protease activity, enzymatic inhibition; Potency, µM (top dose mostly 51 µM), for the others: at the highest dose activity change, negative = inhibition, most hits filed as inhibitors; 5% of 410 active; shares compounds with nsP2pro inh
Target sequence (P00784 whole entry, looked up): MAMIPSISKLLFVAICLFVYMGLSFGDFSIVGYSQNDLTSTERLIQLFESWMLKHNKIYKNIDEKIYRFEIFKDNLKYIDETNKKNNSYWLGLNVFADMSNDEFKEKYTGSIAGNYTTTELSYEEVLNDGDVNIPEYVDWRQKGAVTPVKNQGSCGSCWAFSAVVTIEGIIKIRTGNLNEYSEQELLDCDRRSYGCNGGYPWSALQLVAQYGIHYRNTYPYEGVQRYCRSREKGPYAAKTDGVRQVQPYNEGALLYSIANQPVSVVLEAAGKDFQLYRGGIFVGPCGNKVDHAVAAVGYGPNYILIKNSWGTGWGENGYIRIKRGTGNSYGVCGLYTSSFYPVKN
nsP2pro confirm: CHIKV nsP2 protease inhibition, confirmatory qHTS; shares compounds with nsP2pro inh; CHIKV nsP2 protease enzymatic activity, qHTS; Potency, µM (highest dose often 25.5 µM), without a hit: top-dose activity change, negative = inhibition, hits mostly inhibitors; 43% of 410 active; AID 1964105; further: nearly all actives have a fitted effect of over 75% in size
HCV NS3 counter: inhibits HCV NS3/4A protease in an nsP2pro selectivity counterscreen; shares compounds with nsP2pro inh; HCV NS3/4A protease biochemical counterscreen; Potency, µM (top dose mostly 50.9 µM), most hits filed as inhibitors; 20% of 410 active; further: nearly all actives have a fitted effect of over 55% in size
The depositor's hits bear a star; [ ] = another dose, or the depositor's remark. The call rests on the fitted dose curve. On the % scale 0 is the no-effect control and ±100 the full control effect; potency means the concentration at half of the fitted maximal effect.

How did Cc1noc([C@@H]2CN(Cc3ccc[nH]3)C[C@H]2CO)n1 do in these assays?
nsP2pro inh: inactive

How did Cc1ccccc1OCc1nc(C2CN(C(=O)c3nccc4ccccc34)C2)no1 do in these assays?
nsP2pro inh: 3%

How did Cc1cc(NS(=O)(=O)CCNC(=O)Cc2ccc(Cl)c(Cl)c2)no1 do in these assays?
nsP2pro inh: 5%

How did Cc1cnc(-c2ccccc2C(F)F)nc1NCc1ccc(-n2ccnn2)cc1 do in these assays?
nsP2pro inh: 2%

How did COc1ccc2nc(-c3ccc(F)cc3Cl)sc2c1 do in these assays?
nsP2pro inh: -13%

How did CNc1oc(-c2cccc(Cl)c2)nc1C#N do in these assays?
nsP2pro inh: 4%

Results for C=C(C)C(=O)OC1CC(CO)CCC/C(CO)=C/C2OC(=O)C(=C)C21 (stereo not drawn) ?
nsP2pro inh: -20%

What do the screens show for `CC[C@@]1(O)CC2CN(CCc3c([nH]c4ccccc34)[C@](C(=O)OC)(c3cc4c(cc3OC)N(C)C3[C@@](O)(C(N)=O)[C@H](O)[C@]5(CC)C=CCN6CC[C@@]43[C@@H]65)C2)C1` (stereo partly drawn)?
nsP2pro inh: 15%

How did COc1ccc(NC(=O)N2CC(N(C3CCOCC3)S(C)(=O)=O)C2)cc1F do in these assays?
nsP2pro inh: 3%

What do the screens show for `CC(C(=O)N1CCc2onc(-c3ccc(F)c(F)c3)c2C1)n1ccnc1` (stereo not drawn)?
nsP2pro inh: inactive

Results for CC1=CC(O)CC(C)(C)C1/C=C/C(C)=C/C=C/C(C)=C/C=C/C=C(C)/C=C/C=C(C)/C=C/C1=C(C)CC(O)CC1(C)C (stereo not drawn) ?
nsP2pro inh: -26%

Results for Cc1cccc(C(=O)Nc2ccc(N3CCN(c4ccc(F)cc4)CC3)c(C(=O)O)c2)c1 ?
nsP2pro inh: inconclusive; nsP2 cell sec: 50%; CHIKV NSP2 FL: 7.3µM*; Furin counter: -23%; NS23 peptide cs: 16µM*; Papain cs: -3%; nsP2pro confirm: 9µM*; HCV NS3 counter: 4.1µM*

What do the screens show for `CC(=O)N1CCN(Cc2ccccc2-c2cccnc2)CC1`?
nsP2pro inh: -7%[39.2 µM]

How did CC(C)(C)OC(=O)N1CCN(c2ccc(NCc3ccc(-c4ccc(C(C)(C)C)cc4)o3)cc2)CC1 do in these assays?
nsP2pro inh: -1%

How did CC(=O)Nc1cccc(-c2ncc3c(n2)OCCN(CC2CC2)C3=O)c1 do in these assays?
nsP2pro inh: 1%[39.2 µM]

How did CCC(=O)O[C@H]1CC[C@H]2[C@@H]3CC[C@H]4CC(=O)[C@H](C)C[C@]4(C)[C@H]3CC[C@]12C do in these assays?
nsP2pro inh: -11%

What do the screens show for `O=C(c1cccc(C(F)(F)F)c1)N1CC(CO)C2(CCNCC2)C1` (stereo not drawn)?
nsP2pro inh: -4%

What do the screens show for `CC(C)(O)C1OC1C1=CC(=O)C2(C)OC2C1O` (stereo not drawn)?
nsP2pro inh: 9.9µM*; nsP2 cell sec: -6%; CHIKV NSP2 FL: 4.6µM*; Furin counter: -4%; NS23 peptide cs: inconclusive; Papain cs: 10µM*; nsP2pro confirm: 5µM*; HCV NS3 counter: inconclusive

How did COC[C@H]1OC(=O)c2coc3c2[C@@]1(C)C1=C(C3=O)C2CCC(=O)[C@@]2(C)C[C@H]1OC(C)=O (stereo partly drawn) do in these assays?
nsP2pro inh: 9.9µM*; nsP2 cell sec: -1%; CHIKV NSP2 FL: -11%; Furin counter: -6%; NS23 peptide cs: -17%; Papain cs: -7%; nsP2pro confirm: -25%; HCV NS3 counter: inactive

What do the screens show for `CC(C)c1c(-c2cnn(C(C)(C)C)c2)nc2c(C#N)c[nH]n2c1=O`?
nsP2pro inh: -4%

What do the screens show for `C=CCN1CCN(C(=O)[C@@H]2Cc3c[nH]c4cccc(c34)[C@H](CC(C)C)N2)CC1`?
nsP2pro inh: -18%[39.2 µM]

How did COc1cc2c(cc1CN1CCn3nc(C(O)CO)cc3C1)OCCO2 (stereo not drawn) do in these assays?
nsP2pro inh: -6%

How did CN1CCN2c3c(cccc31)[C@@H]1CN(CCCC(=O)c3ccc(F)cc3)CC[C@@H]12 do in these assays?
nsP2pro inh: -15%

What do the screens show for `C=C(NC(=O)C(=C)NC(=O)c1csc(C2=N[C@H]3c4csc(n4)[C@H]4NC(=O)c5csc(n5)[C@H]([C@@](C)(O)[C@@H](C)O)NC(=O)[C@H]5CSC(=N5)C(=CC)NC(=O)[C@H]([C@@H](C)O)NC(=O)c5csc(n5)[C@]3(CC2)NC(=O)[C@H](C)NC(=O)C(=C)NC(=O)[C@H](C)NC(=O)[C@H](C(C)CC)N[C@@H]2C=Cc3c([C@H](C)O)cc(nc3[C@H]2O)C(=O)O[C@@H]4C)n1)C(N)=O` (stereo partly drawn)?
nsP2pro inh: 51%

Results for CC(C)CC(=O)N1[C@@H](c2ccco2)[C@@H](CO)C[C@]12CCCCN(CCO)C2=O ?
nsP2pro inh: inconclusive; nsP2 cell sec: -2%

How did CC(Cc1ccc(O)c(O)c1)C(C)Cc1ccc(O)c(O)c1 (stereo not drawn) do in these assays?
nsP2pro inh: 9.9µM*; nsP2 cell sec: 34%; CHIKV NSP2 FL: 29µM*; Furin counter: -16%; NS23 peptide cs: 21µM*; Papain cs: -16%; nsP2pro confirm: 8µM*; HCV NS3 counter: inactive

Results for C=C1C[C@]23C[C@H]1[C@@H](O)C[C@H]2[C@@]12C=C[C@H](O)[C@@](C)(C(=O)O1)[C@H]2[C@@H]3C(=O)O ?
nsP2pro inh: -21%

How did CNc1nc2c(s1)C(c1ccc(Cl)cc1)CC(=O)N2 (stereo not drawn) do in these assays?
nsP2pro inh: 3.2µM*; nsP2 cell sec: 46%; CHIKV NSP2 FL: 2.9µM*; Furin counter: -10%; NS23 peptide cs: 8.2µM*; Papain cs: 23%; nsP2pro confirm: 5.7µM*; HCV NS3 counter: inactive

What do the screens show for `O=C(Cc1ccc(Cl)c(Cl)c1)Nc1ccc([S+](=O)([O-])Nc2ncn[nH]2)cc1`?
nsP2pro inh: 1%

Results for CSCC(=O)N[C@H]1CCN2C(=O)c3cc(-c4ccc(Cl)cc4)ccc3NC(=O)[C@H]12 ?
nsP2pro inh: inactive

Results for N[C@@H](CO)C(=O)Nc1ccc(Cl)cc1C(=O)c1ccc[nH]1 ?
nsP2pro inh: -4%
